Laboratory results published in PubChem BioAssay.
Activity calls are given as the source filed them.

Assays:
[1] = binders of probe aFSTL3 on microarray, primary screen, stem cell growth factor project, biochemical, small-molecule microarray, fluorescence 635/667 (AID 1064); conditions: higher = more signal;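 further: measures binding of the biotinylated anti-FSTL3 antibody to printed compounds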
[2] = binders from COS7 lysate, DM2A8 probe, primary screen, torsin A project, cell lysate, small-molecule microarray, fluorescence 635/667 (AID 1065); conditions: higher = more signal, COS7 lysate expressing mutant human TOR1A
[3] = binders of probe aFGF2 on microarray, primary screen, stem cell growth factor project, biochemical, small-molecule microarray, fluorescence 635/667 (AID 1067); conditions: higher = more signal;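 further: measures binding of biotinylated aFGF2 protein to printed compounds on slides; z-score merges feature fluorescence and signal-to-noise across triplicate slides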
[4] = binders of probe aFGF10 on microarray, primary screen, stem cell growth factor project, biochemical, small-molecule microarray, fluorescence 635/667 (AID 1071); conditions: higher = more signal;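 further: score merges 667 nm spot intensity and signal to noise from triplicate slides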
[5] = target: Neurogenic locus notch homolog protein 2 (Homo sapiens) (UniProt Q04721); assay: Notch2 binders on small-molecule microarrays, primary screen, biochemical, small-molecule microarray, 635 nm fluorescence, stem cell growth factors (AID 1073); conditions: Notch2 binding, higher = more signal
[6] = target: Pro-neuregulin-1, membrane-bound isoform (Homo sapiens) (UniProt Q02297); assay: NRG1 binders on small-molecule microarrays, primary screen, psychiatric disease protein project, biochemical, small-molecule microarray, fluorescence 635/667 (AID 1075); conditions: NRG1 binding, 635 nm fluorescence, higher = more signal;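 further: score combines 667 nm spot fluorescence with signal to noise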
Chain of Pro-neuregulin-1, membrane-bound isoform (Homo sapiens) (Q02297 whole entry, looked up, the tested form may be a part, canonical isoform): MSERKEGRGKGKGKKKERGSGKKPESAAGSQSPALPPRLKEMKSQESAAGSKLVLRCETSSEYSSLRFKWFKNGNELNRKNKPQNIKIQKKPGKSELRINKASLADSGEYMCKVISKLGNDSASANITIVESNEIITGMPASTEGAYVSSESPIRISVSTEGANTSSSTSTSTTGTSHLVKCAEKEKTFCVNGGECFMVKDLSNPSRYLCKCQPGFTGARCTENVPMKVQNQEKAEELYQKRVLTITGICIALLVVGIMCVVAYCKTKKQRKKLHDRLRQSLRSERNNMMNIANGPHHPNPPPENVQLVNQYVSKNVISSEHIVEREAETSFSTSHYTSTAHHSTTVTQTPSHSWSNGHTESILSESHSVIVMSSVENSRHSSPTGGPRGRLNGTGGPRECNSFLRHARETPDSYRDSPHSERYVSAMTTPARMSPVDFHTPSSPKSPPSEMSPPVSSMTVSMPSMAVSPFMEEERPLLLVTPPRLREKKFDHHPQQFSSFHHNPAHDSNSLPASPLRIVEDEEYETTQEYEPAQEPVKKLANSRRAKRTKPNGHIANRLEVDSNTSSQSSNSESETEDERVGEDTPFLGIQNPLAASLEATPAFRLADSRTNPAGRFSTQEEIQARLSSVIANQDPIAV

[7] = test system: Neuregulin-1 EGF-like domain; assay: binders of neuregulin-1 EGF-like domain, primary screen, biochemical, small-molecule microarray, 635 nm fluorescence (AID 1081); conditions: small-molecule microarray binding, higher = more signal;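 further: binding of the protein to compounds printed on small-molecule microarray slides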
[8] = FRG1 promoter luciferase signal modulators, primary screen, FRG1 inhibition for FSHD, cell-based, C2C12 myotubes, firefly/Renilla luciferase, luminescence (AID 1084); conditions: higher = more signal, called active from +8 up or from −8 down
[9] = binders of probe aFST on microarray, primary screen, stem cell growth factor project, biochemical, small-molecule microarray, fluorescence 635/667 (AID 1086); conditions: higher = more signal;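 further: score merges 667 nm fluorescence with signal-to-noise of each printed compound spot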
[10] = binders of probe aHhip on microarray, primary screen, stem cell growth factor project, biochemical, small-molecule microarray, fluorescence 635/667 (AID 1087); conditions: higher = more signal;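 further: score merges spot fluorescence at 667nm with spot signal to noise ratio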
[11] = test system: PRMT1 (protein arginine N-methyltransferase 1); assay: PRMT1 binders on small-molecule microarrays, primary screen, biochemical, small-molecule microarray, 635 nm fluorescence (AID 1088); conditions: small-molecule microarray binding, higher = more signal;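 further: binding of Prmt1 protein to compounds spotted on small-molecule microarray slides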
[12] = yeast growth modulation, basal conditions, primary screen, YJM789 clinical isolate, OD600, 24 h (AID 1089);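 further: growth of clinical yeast isolate S. cerevisiae YJM 789 seeded 1000 cells per well; test concentration not given here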; conditions: S. cerevisiae YJM789 growth, higher = more signal, called active from +8 up or from −8 down
[13] = fission yeast growth modulation, primary screen, strain 972, OD600, 24 h, no modulator (AID 1090);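 further: basal condition with compound alone and no growth modifier present; test concentration not given here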; conditions: S. pombe 972 growth, higher = more signal, called active from +8 up or from −8 down
[14] = S. cerevisiae growth modulation with rapamycin, primary screen, strain BY4716, OD600, 96 h (AID 1091); conditions: higher = more signal, called active from +8 up or from −8 down; further: test concentration not given here
[15] = target: Torsin-1A-interacting protein 2 (Homo sapiens) (UniProt Q8NFQ8); assay: LULL1 binders on small-molecule microarray, primary screen, cell lysate, human LULL1 lysate, 635/667 nm fluorescence (AID 1092); conditions: hLULL1 lysate binding, 635 nm fluorescence, higher = more signal;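 further: probe is lysate of COS7 cells overexpressing human LULL1; score merges per-feature 667 nm fluorescence with signal-to-noise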
Chain of Torsin-1A-interacting protein 2 (Homo sapiens) (Q8NFQ8 whole entry, looked up): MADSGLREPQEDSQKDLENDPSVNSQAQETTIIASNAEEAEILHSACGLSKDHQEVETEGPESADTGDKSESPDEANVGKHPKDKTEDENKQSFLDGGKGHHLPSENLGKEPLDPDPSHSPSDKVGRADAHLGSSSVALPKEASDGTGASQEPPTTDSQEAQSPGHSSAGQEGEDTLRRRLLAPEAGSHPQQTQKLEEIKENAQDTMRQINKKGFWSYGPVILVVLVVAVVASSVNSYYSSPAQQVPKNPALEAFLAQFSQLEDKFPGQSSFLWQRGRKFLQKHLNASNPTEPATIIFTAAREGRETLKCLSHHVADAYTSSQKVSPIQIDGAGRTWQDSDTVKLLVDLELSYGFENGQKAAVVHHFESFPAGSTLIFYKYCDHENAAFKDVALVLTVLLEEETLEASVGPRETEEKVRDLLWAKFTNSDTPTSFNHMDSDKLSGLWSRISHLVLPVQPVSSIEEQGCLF

[16] = E. coli growth modulation, two-sided OD650, primary screen, E. coli filamentation project, strain DRC41, 24 h (AID 1093); conditions: OD650, 24 h, higher = more signal, called active from +8 up or from −8 down;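 further: MC1000 strain lacking acrAB efflux and sulA so SOS filamentation is blocked; test concentration not given here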
[17] = small-molecule microarray binders of probe aLefty2, primary screen, biochemical, biotinylated probe, 635/667 nm fluorescence (AID 1094); conditions: higher = more signal;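 further: score merges spot fluorescence near 667 nm with spot signal-to-noise ratio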
[18] = test system: Noggin (protein binding on small-molecule microarray); assay: Noggin binders on small-molecule microarray, primary screen, biochemical, 635/667 nm fluorescence (AID 1095); conditions: 635 nm fluorescence, higher = more signal;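 further: score merges 667 nm feature fluorescence with signal to noise over triplicate slides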
[19] = target: Neurogenic locus notch homolog protein 3 (Homo sapiens) (UniProt Q9UM47); assay: NOTCH3 binders on small-molecule microarray, primary screen, biochemical, 635/667 nm fluorescence (AID 1096); conditions: NOTCH3 binding, 635 nm fluorescence, higher = more signal
Chain of Neurogenic locus notch homolog protein 3 (Homo sapiens) (Q9UM47 whole entry, looked up): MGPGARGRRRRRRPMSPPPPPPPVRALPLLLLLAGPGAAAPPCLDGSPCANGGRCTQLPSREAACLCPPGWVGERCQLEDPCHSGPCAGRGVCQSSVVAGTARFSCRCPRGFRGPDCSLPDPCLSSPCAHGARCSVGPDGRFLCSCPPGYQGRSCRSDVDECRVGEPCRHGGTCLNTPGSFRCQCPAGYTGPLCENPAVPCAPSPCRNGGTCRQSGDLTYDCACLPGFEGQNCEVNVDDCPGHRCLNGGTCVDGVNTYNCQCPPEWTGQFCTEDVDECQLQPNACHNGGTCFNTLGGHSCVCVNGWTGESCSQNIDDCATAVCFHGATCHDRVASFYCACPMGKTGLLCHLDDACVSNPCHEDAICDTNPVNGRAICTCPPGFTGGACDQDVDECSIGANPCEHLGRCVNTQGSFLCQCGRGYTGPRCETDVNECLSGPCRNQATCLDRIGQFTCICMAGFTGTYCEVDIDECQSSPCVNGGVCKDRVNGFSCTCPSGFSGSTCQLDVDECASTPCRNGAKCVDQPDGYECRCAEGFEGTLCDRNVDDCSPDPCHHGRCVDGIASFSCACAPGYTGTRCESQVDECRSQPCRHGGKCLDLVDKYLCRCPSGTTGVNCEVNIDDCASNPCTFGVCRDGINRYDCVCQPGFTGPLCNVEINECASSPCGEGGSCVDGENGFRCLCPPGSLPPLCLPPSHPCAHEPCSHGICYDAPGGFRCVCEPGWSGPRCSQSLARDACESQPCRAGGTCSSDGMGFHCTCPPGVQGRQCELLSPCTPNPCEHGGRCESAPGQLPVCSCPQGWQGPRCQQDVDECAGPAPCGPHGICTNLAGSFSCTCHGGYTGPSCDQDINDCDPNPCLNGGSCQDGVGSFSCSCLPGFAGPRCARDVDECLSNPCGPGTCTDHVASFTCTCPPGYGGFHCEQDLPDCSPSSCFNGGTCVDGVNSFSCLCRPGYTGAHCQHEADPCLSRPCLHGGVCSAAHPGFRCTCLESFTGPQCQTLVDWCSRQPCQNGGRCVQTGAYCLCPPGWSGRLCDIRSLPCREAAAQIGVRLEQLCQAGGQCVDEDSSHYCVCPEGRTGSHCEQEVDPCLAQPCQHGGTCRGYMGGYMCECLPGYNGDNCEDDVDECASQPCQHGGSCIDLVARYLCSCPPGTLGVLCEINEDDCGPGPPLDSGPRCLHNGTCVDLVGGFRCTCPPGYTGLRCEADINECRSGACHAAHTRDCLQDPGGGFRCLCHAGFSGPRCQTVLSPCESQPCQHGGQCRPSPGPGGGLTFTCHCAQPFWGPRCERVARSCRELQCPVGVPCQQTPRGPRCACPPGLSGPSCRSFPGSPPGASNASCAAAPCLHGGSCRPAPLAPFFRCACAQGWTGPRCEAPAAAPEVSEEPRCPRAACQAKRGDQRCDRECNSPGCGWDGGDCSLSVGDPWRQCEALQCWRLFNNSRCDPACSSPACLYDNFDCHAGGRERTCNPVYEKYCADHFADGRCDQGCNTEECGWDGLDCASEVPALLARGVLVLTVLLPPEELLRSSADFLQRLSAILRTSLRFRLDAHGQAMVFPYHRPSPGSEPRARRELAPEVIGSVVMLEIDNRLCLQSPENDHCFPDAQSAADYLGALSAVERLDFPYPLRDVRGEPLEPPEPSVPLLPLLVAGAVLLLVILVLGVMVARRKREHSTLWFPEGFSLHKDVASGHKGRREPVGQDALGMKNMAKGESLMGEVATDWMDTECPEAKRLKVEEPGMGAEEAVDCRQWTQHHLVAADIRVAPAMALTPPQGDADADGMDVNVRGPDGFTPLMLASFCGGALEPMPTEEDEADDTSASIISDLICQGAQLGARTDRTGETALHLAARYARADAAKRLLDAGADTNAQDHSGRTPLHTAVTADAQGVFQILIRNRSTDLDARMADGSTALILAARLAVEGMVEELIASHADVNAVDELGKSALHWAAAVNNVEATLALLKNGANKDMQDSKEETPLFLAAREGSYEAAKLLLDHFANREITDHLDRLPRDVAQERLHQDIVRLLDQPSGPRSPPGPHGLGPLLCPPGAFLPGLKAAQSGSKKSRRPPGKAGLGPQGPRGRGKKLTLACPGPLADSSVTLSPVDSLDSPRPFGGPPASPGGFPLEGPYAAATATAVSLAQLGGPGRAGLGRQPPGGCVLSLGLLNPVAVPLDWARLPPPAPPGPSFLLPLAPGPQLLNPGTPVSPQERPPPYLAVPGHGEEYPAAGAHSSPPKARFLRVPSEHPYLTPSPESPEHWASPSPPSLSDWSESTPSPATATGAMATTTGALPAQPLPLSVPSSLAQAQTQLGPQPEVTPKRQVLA

[20] = small-molecule microarray binders of probe aEGFR, primary screen, biochemical, biotinylated probe, 635/667 nm fluorescence (AID 1097); conditions: higher = more signal;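 further: probe is a biotinylated anti-EGFR antibody binding compounds printed on slides; score combines fluorescence near 667 nm and signal to noise of each spot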

SMILES	composite z-score [1]	composite z-score [2]	composite z-score [3]	composite z-score [4]	composite z-score [5]	composite z-score [6]	composite z-score [7]	z-score [8]	composite z-score [9]	composite z-score [10]	composite z-score [11]	z-score [12]	z-score [13]	z-score [14]	composite z-score [15]	z-score [16]	composite z-score [17]	composite z-score [18]	composite z-score [19]	composite z-score [20]
CO[C@H]1O[C@H](CO)[C@@H](OC(=O)c2ccc(Br)cc2)[C@@H]2OC(=O)[C@H](Cc3ccccc3)C/C=C/C[C@@H](Cc3ccccc3)C(=O)O[C@@H]12	-0.287	0.418	-0.0048	0.706	0.496	1.64	0.615	-0.215 (inactive)	-0.024	-0.0645	0.965	-1.92 (inactive)	-1.19 (inactive)	0.161 (inactive)	1.63	2.14 (inactive)	0.13	0.413	0.181	-0.176
C[C@]1(C(=O)NCCN2CCOCC2)c2ccccc2C(=O)N(Cc2cc(F)cc(C(F)(F)F)c2)[C@H]1c1ccc(CO)cc1	0.0545	0.933	-0.141	-0.762	-0.387	1.06	1.47	-1.54 (inactive)	1.16	-0.0994	1.49	0.006 (inactive)	0.487 (inactive)	-0.837 (inactive)	3.36	1.47 (inactive)	-0.0511	0.463	0.572	-0.142
C=CCC(OC(C)=O)[C@@H]1[C@@H](N(Cc2cccc3ccccc23)C(=O)Cc2ccc(F)cc2)c2cc(OCCCO)ccc2N1C(=O)c1ccc(-c2ccccc2)cc1 (stereo not given in full)	0.873	-0.302	-0.0427	-0.387	-0.648	-0.61	-0.802	-1.83 (inactive)	0.392	-0.14	-0.325	-0.256 (inactive)	-0.277 (inactive)	0.18 (inactive)	0.451	0.125 (inactive)	0.125	-0.556	-1.37	0.0457
[N-]=[N+]=NCc1ccccc1[C@H]1OC(c2ccc(OCCCO)cc2)=N[C@@]1(Cc1ccccc1)C(=O)NCCN1CCOCC1	-0.714	0.614	-0.0627	1.09	1.49	1.34	1.23	-0.731 (inactive)	0.213	-0.0994	1.53	-1.07 (inactive)	-0.864 (inactive)	-0.31 (inactive)	3.34	1.12 (inactive)	0.443	0.52	1.09	-0.0329
COCC(=C=CC[C@@H](O)c1cccc(OCCO)c1)CCO	-0.117	0.0969	-0.11	0.674	0.234	0.678	1.02	0.604 (inactive)	0.101	-0.0074	0.783	0.0995 (inactive)	0.114 (inactive)	-0.0032 (inactive)	0.939	0.0464 (inactive)	-0.171	0.225	0.669	0.102
COc1cc(NN2C(C(O)c3ccc(I)cc3)C=CC3C(=O)N(c4ccccc4)C(=O)C32)cc(OC)c1OC (stereo not given)	0.32	0.808	0.145	0.868	1.55	2.04	1.35	-2.51 (inactive)	1.22	0.415	1.56	0.93 (inactive)	-0.229 (inactive)	0.0332 (inactive)	3.56	-0.699 (inactive)	0.25	0.218	1.05	-0.0423
CN1C(=O)C2C(C1=O)C1C=C(CCCO)C2C(C2CC2)N1Cc1cc2c(cc1Br)OCO2 (stereo not given)	0.454	0.919	-0.141	0.271	0.713	1.24	1.29	-0.999 (inactive)	0.252	-0.201	0.84	-3.43 (inactive)	-1.03 (inactive)	-0.932 (inactive)	2.82	0.307 (inactive)	0.183	0.304	0.699	0.0185
NC(=O)NCC#Cc1ccc2c(c1)[C@]1(C(=O)N2)[C@H](C(=O)N2CCN(c3ncccn3)CC2)[C@H]2C(=O)O[C@H](c3ccccc3)[C@H](c3ccccc3)N2[C@@H]1c1ccc(OCCO)cc1	0.0085	0.0039	-0.0222	0.375	0.884	0.133	0.148	1.62 (inactive)	0.548	0.0659	1.18	2.47 (inactive)	2.31 (inactive)	5.27 (inactive)	1.89	1.37 (inactive)	-0.0321	0.513	1.13	-0.0271
C=C[C@@H](OC)[C@H](OC(=O)Nc1ccc(OC)cc1)c1ccc(OC)c(O)c1	0.54	-0.998	-0.087	-0.624	-1.06	-0.401	1.23	3.56 (inactive)	-0.857	0.0505	-0.391	0.239 (inactive)	-0.375 (inactive)	-0.901 (inactive)	1.04	0.234 (inactive)	-0.124	-0.527	-0.449	-0.25
CCOC(=O)C1=C[C@@H](C(C)(C)C)N(S(=O)(=O)c2ccc(C)cc2)[C@H]1c1ccccc1	0.401	0.685	0.0524	0.69	1.63	0.4	0.954	-1.66 (inactive)	1.04	0.206	1.22	0.826 (inactive)	1.27 (inactive)	1.41 (inactive)	0.928	-0.0247 (inactive)	0.0194	0.576	1.07	0.124
